About 2,700 (0.93%) of roughly 290,000 compounds were called active.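 How the source made its calls: active means inhibition above the screen-wide mean plus 3 SD, computed separately per campaign (cut at about 16% in these data); inactive means the rest.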 Only a selection was taken, and actives are over-represented in it overall.

The test system of the assay is Heat shock protein HSP 90 (rabbit reticulocyte lysate; luciferase refolding). In words: inhibitors of HSP90 chaperone activity – cell lysate, luminescence, primary screen (AID 1789).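 Further: 0% = DMSO wells and 100% = 60 µM geldanamycin wells; inhibitors lower the luminescence because luciferase stays unfolded.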 The settings on record: 3 h, at 5.6 µM, active compounds read high.
As to `O=C(Nc1ccn(Cc2ccccc2)n1)c1cccc(F)c1`, the inhibition was 11.1% (inactive). As to `CCC(=O)Nc1c(S(=O)(=O)c2ccccc2)c2nc3ccccc3nc2n1Cc1ccccc1`, the inhibition was 5.13% (inactive). The result for `COc1ccc(/C=N/Nc2nc3ccccc3c(=O)[nH]2)cc1` reads 0.73% (inactive). The result for `Oc1c(C=Nc2cccc3nsnc23)ccc2ccccc12` reads 36.7% (active); that for `COc1ccc(NC(=O)C/C(C)=N/NC(=O)c2cnccn2)cc1Cl`, -1.56% (inactive); that for `Clc1c(OCCCn2ccnc2)ccc2ccccc12`, 1.78% (inactive). Turning to `Cc1cccc(N=C2NN=C(c3c[nH]c4ccccc34)CS2)c1`, the inhibition was 8.26% (inactive). Take `COc1cccc(C(=O)NNC(=O)/C=C/c2ccccc2)c1`: the inhibition is -8.89% (inactive). With `CCOC(=O)C1=C(c2ccc(OC)cc2)C(=O)c2ccccc2C1=O` the figure was 87.2% (active). As for `Cc1ccc(NC(=O)C2CCCN2C(=O)OCc2ccccc2)cc1C` (stereo not given), the inhibition was -2.49% (inactive).

As to `COCC1CCN(C(=O)C2CCC(=O)N(Cc3cccc(C(F)(F)F)c3)C2)CC1` (stereo not given), the inhibition is 2.25% (inactive). The result for `COCCN(C(=O)CCC(=O)Nc1nccs1)C(C(=O)NCCC(C)C)c1ccc(F)cc1` (stereo not given) reads 2.45% (inactive); that for `COc1ccc(OCc2cccc(C(=O)N3CCCC3)c2)cc1`, 12.3% (inactive); that for `Cn1cccc1-c1nc2ccccc2n1C`, 2.48% (inactive). Turning to `COc1ccc(Nc2ncnc3ccc(Br)cc23)c(OC)c1`, the inhibition is 35.7% (active). For `O=C(Nc1ccccc1Cl)NC1(C(=O)N2CCOCC2)CCCCC1`, the inhibition is 0.58% (inactive). Consider `O=C(c1ccccc1)N1CCN(C(=O)N2CCCCC2)CC1`, for which the inhibition is -0.28% (inactive). The result for `COc1cccc(NC(=O)C/C(C)=N/NC(=O)C2CCCCC2)c1` reads -2.92% (inactive).

On to `CCOc1ccc(OCc2cccc(C(=O)N(CC)CC)c2)cc1`, for which the inhibition was 19.7% (active). Regarding `COc1cc(NS(=O)(=O)c2ccc3ccccc3c2)c2ncccc2c1`, the inhibition is 17.1% (active).

`OC(c1nc2ccc(F)cc2[nH]1)C(O)c1nc2ccc(F)cc2[nH]1` (stereo not given): the inhibition is -4.25% (inactive). Take `O=C(Oc1cccc(O)c1)C1CCCCC1`: the inhibition is 2.03% (inactive). Consider `O=C1CSC(c2ccccc2)N1c1nc(-c2ccc(Cl)cc2Cl)cs1` (stereo not given), for which the inhibition is -0.17% (inactive). Regarding `COc1ccc(NC(=O)NN2CCN(C)CC2)c(OC)c1`, the inhibition was -1.29% (inactive). `COc1ccc(Cl)cc1NC(=O)c1cccc(N2C(=O)C3CC=CCC3C2=O)c1` (stereo not given): the inhibition was -3.52% (inactive).

With `Cc1nn(CC(=O)Nc2ccc(F)cc2)c(=O)c2ccccc12`, the inhibition is 31.8% (active). For the molecule `COc1ccc(-n2nc(C(=O)NCC(=O)Nc3cccc(C)n3)c3ccccc3c2=O)cc1`, the inhibition was 0.84% (inactive). As to `C/C(=N\Nc1nncc2ccccc12)c1ccc(Cl)c([N+](=O)[O-])c1`, the inhibition is 3.18% (inactive). The result for `CCc1ccccc1OCC(=O)Nc1ccc2c(c1)OCCO2` reads -5.09% (inactive); that for `COc1ccc(CNS(=O)(=O)c2cc(-c3cc(C)no3)ccc2C(C)C)cc1`, 6.8% (inactive). On to `COc1ccc(N2C(=O)NC(NS(=O)(=O)c3ccc(Cl)cc3)(C(F)(F)F)C2=O)cc1` (stereo not given), for which the inhibition was 1.44% (inactive). With `O=C(CSc1cccc[n+]1[O-])c1ccc(-c2ccccc2)cc1`, the inhibition is -3.2% (inactive). With `COCC1CCCN(C(=O)c2ccc3oc(C(C)C)nc3c2)C1` (stereo not given) the figure was 2.21% (inactive); with `CCOC(=O)CNC(=O)c1nn(-c2cccc(OC)c2)c(=O)c2ccccc12`, 20.7% (active); with `CC(C)(C)NCc1cc(Br)ccc1OC1CCCC1`, -2.93% (inactive). The result for `Cc1ccc(S(=O)(=O)N(CCCN(C)C)Cc2ccc3c(c2)OCO3)cc1` reads -1.45% (inactive); that for `N#Cc1ccccc1S(=O)(=O)N1CCN(C(=O)c2cc(-c3ccccc3)nn2-c2ccccc2)CC1`, 4.37% (inactive); that for `O=C(/C=C/c1cnc2ccccc2n1)NC1CCCCCC1`, -4.23% (inactive). With `Cc1ccc(NC(=O)C(=O)NCc2ccco2)c(C)c1`, the inhibition was -1.76% (inactive). `CCC(=C/c1sc2ccc3ccccc3c2[n+]1C)/C=C1\Sc2ccc3ccccc3c2N1C`: the inhibition is 19.1% (active). Consider `CCOc1cccc(-n2nnnc2-c2ccc(OC)cc2)c1`, for which the inhibition was 1.88% (inactive). For `CC1CN(C(=S)SCC(=O)c2ccccc2)CC(C)O1` (stereo not given), the inhibition was 1.9% (inactive). Regarding `CCc1nnc(NC(=O)CCC(=O)N2CCN(c3cc(C)ccc3C)CC2)s1`, the inhibition was -1.11% (inactive). As for `S=c1[nH]c(-c2cccs2)cn1-c1ccccc1`, the inhibition was 8.66% (inactive). `O=C(Cn1nc(C(=O)O)c2ccccc2c1=O)Nc1ccc(F)cc1`: the inhibition was 0.16% (inactive). `O=C(O)c1ccc(N=NN2CCOCC2)cc1`: the inhibition is 20.6% (active). `COCCn1c(SCc2nnc(-c3ccc(OC)c(OC)c3)o2)nc2sc3c(c2c1=O)CCC3`: the inhibition was 1.74% (inactive). With `Cc1cc(C)nc(SCC(=O)c2ccc(Cl)cc2)n1` the figure was -0.36% (inactive); with `CCC(=O)Nc1nc(C)c(C(=O)Nc2cccc(Cl)c2)s1`, -0.01% (inactive); with `Cc1cc(NC(=O)c2ccccc2C)no1`, 1.41% (inactive). With `COc1ccc(/C=C/c2noc(-c3ccccc3OC(C)=O)n2)cc1` the figure was 24.5% (active); with `Cc1ccc(NC(=S)N(CCCN2CCCC2)Cc2cccn2Cc2ccc(Cl)cc2)cc1`, 2.82% (inactive). The result for `Cc1cc(C)nc(N2CCC(C(=O)Nc3ccc4c(c3)OCCO4)CC2)n1` reads 0.65% (inactive); that for `COc1ccc(NC(=O)CSc2nc(C)cs2)cc1`, -1.43% (inactive). For `C=Cn1cc[n+](CC(=O)c2ccc(OC)c(OC)c2)c1`, the inhibition was 9.58% (inactive). Take `CCCCCCC(=O)Nc1nc(C)c(-c2csc(Nc3cccc(OC)c3)n2)s1`: the inhibition was 0.02% (inactive).

`O=C(CN1C(=O)c2ccccc2S1(=O)=O)N1CCc2ccccc21`: the inhibition was 56.6% (active).

As for `CCCCC(=O)Nc1nc(C)c(-c2csc(Nc3ccc(Cl)cc3)n2)s1`, the inhibition was 16.9% (active). With `COC(=O)c1ccc(Nc2ncnc3sccc23)cc1` the figure was -0.64% (inactive); with `CCn1ccnc1CN(C)C(=O)c1ccc2nc(Cc3ccc(OC)cc3)oc2c1`, -0.73% (inactive). Turning to `Cc1n[nH]c(C)c1S(=O)(=O)N1CCCC(C(=O)Nc2ccc(Br)cc2)C1` (stereo not given), the inhibition is -0.76% (inactive). Regarding `O=C(Nc1ccccc1)c1ccc2c(c1)OCCCO2`, the inhibition was 31.5% (active). `Cc1cc(C)nc(S/C=C/C(=O)c2ccccc2)n1`: the inhibition was 34.3% (active).

Take `C=CCNc1ncnc2ccc(Br)cc12`: the inhibition was -3.86% (inactive). With `Cc1nnc(SCC(=O)N2c3ccccc3C(C)(c3ccc(Cl)cc3)CC2(C)C)s1` (stereo not given), the inhibition is 58.2% (active).

By inhibition is commonly meant the relative decrease from the control value, in per cent.

The record behind these values is PubChem BioAssay AID1789 (The Scripps Research Institute Molecular Screening Center, 2009).
